Experimental data as given in PubChem BioAssay (EPA / NIEHS).
Results filed as inconclusive are left out. Calls of active or inactive are those of the source. The calls were made as follows: active = hit-call score of the fitted dose curve at least 0.9, where 1 is the maximum; inconclusive = response in the unintended direction; inactive = score below 0.9.

System: not listed separately
Experiment: TOX21_p53_BLA_p4_viability: Viability Assessment in the Tox21 HCT-116 p53 Agonism Beta-lactamase Assay, Phase 4 (AID 2283597);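 also: hits lower the luminescence signal meaning cytotoxicity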
Procedure, shortened: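 Following a 16 h exposure at 37C, the treated HCT116 wells were first read for the FRET ratio. They were then lysed with CellTiter-Glo, and ATP luminescence was recorded after 30 min at room temperature.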

SMILES	outcome
CC(C)(CCl)c1ccccc1	inactive
CC(=O)OCC(=O)[C@@]1(O)CC[C@H]2[C@@H]3C[C@H](C)C4=CC(=O)C=C[C@]4(C)[C@H]3[C@@H](O)C[C@@]21C	inactive
CC[C@@H](N)CO	inactive
CCCCC(=O)O[C@]1(C(=O)CO)CC[C@H]2[C@@H]3CCC4=CC(=O)CC[C@]4(C)[C@H]3[C@@H](O)C[C@@]21C	inactive
CC(C)(O)CCC(C)(C)O	inactive
CC1CCCCN1CCCOC(=O)c1ccccc1 (centres undefined)	inactive
CC(CC(=O)O)CC(C)(C)C (centres undefined)	inactive
CC(C)Cc1ccc([C@H](C)C(=O)O)cc1	inactive
CS(=O)(=O)O	inactive
CCc1ccc(Br)cc1	inactive
CCC=C1OC(=O)c2ccccc21	inactive
C/C=C(/CC[C@@H](C)[C@H]1CC[C@H]2C3=CC[C@H]4[C@H](C)[C@@H](O)CC[C@]4(C)[C@H]3CC[C@]12C)C(C)C	inactive
CCNC(=O)[C@@H]1CCCN1C(=O)[C@H](CCCN=C(N)N)NC(=O)[C@H](CC(C)C)NC(=O)[C@@H](CC(C)C)NC(=O)[C@H](Cc1ccc(O)cc1)NC(=O)[C@H](CO)NC(=O)[C@H](Cc1c[nH]c2ccccc12)NC(=O)[C@H](Cc1cnc[nH]1)NC(=O)[C@@H]1CCC(=O)N1	inactive
COc1ccc(CC2c3cc(OC)c(OC)cc3CC[N+]2(C)CCC(=O)OCCCCCOC(=O)CC[N+]2(C)CCc3cc(OC)c(OC)cc3C2Cc2ccc(OC)c(OC)c2)cc1OC (centres undefined)	inactive
C=CC(=O)NC(C)C	inactive
CN1C(C(=O)Nc2ccccn2)C(=O)c2sc(Cl)cc2S1(=O)=O (centres undefined)	inactive
CCCCOC(=O)C(=O)OCCCC	inactive
C=CCSSCCC	inactive
COC(=O)NN	inactive
O=C(O)/C=C/c1cnc[nH]1	inactive
C=CCCCCCCCCCCC	inactive
Cc1c(O)cc2c(c1C)O[C@](C)(CCC[C@H](C)CCC[C@H](C)CCCC(C)C)CC2	inactive
CCC(=O)OC(OP(=O)(CCCCc1ccccc1)CC(=O)N1C[C@H](C2CCCCC2)C[C@H]1C(=O)O)C(C)C (some centres undefined)	inactive
O=C1N=C2SCCN2C(=O)C1Cc1ccc(Cl)cc1 (centres undefined)	inactive
CCCCCCCCCCCC[N+](C)(C)CCCS(=O)(=O)[O-]	inactive
Nc1nc(NC2CC2)c2ncn([C@H]3C=C[C@@H](CO)C3)c2n1	inactive
CCCCNc1c(C(=O)OCC)c(C)nc2c1cnn2CC	inactive

Target: Cellular tumor antigen p53 (Homo sapiens) (UniProt P04637)
Sequence (P04637 whole entry, looked up): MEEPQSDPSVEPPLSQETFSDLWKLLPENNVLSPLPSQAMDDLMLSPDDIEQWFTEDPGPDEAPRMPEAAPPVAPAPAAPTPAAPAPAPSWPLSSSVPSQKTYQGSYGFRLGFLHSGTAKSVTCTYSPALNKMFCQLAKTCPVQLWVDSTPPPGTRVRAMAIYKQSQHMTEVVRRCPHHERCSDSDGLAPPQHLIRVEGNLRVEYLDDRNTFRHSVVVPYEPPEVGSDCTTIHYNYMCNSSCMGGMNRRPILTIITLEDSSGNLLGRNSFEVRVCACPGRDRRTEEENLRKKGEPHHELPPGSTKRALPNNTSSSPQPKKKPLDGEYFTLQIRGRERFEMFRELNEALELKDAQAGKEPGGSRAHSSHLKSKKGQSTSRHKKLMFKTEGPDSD
Experiment: TOX21_p53_BLA_p5_ratio: Tox21 HCT-116 p53 Agonism Beta-lactamase Assay, Ratio, Phase 5 (AID 2283599)
Procedure, shortened: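 HCT-116 p53-bla cells (4000/well) plated 5 h, dosed with compound (217-fold DMSO dilution) for 16 h at 37 C; CCF4-AM substrate 2 h at room temperature. Activity is the 460/530 nm emission ratio (405 nm excitation), fitted in gain-of-signal direction versus DMSO.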

SMILES	outcome
FC(F)(F)c1ccccc1	inactive
CCCCCCCCCCCCCC=O	inactive
CC(C)(CCl)c1ccccc1	inactive
CC(=O)OCC(=O)[C@@]1(O)CC[C@H]2[C@@H]3C[C@H](C)C4=CC(=O)C=C[C@]4(C)[C@H]3[C@@H](O)C[C@@]21C	inactive
CC[C@@H](N)CO	inactive
COC(=O)c1cc(C(=O)OC)cc(S(=O)(=O)O)c1	inactive
CC(C)(O)CCC(C)(C)O	inactive
CCOC(=O)C(C)(C)C	inactive
CCC=C1OC(=O)c2ccccc21	inactive
CCNC(=O)[C@@H]1CCCN1C(=O)[C@H](CCCN=C(N)N)NC(=O)[C@H](CC(C)C)NC(=O)[C@@H](CC(C)C)NC(=O)[C@H](Cc1ccc(O)cc1)NC(=O)[C@H](CO)NC(=O)[C@H](Cc1c[nH]c2ccccc12)NC(=O)[C@H](Cc1cnc[nH]1)NC(=O)[C@@H]1CCC(=O)N1	inactive
O=C(O[C@@H](C(=O)O)[C@@H](OC(=O)c1ccccc1)C(=O)O)c1ccccc1	inactive
CN1C(C(=O)Nc2ccccn2)C(=O)c2sc(Cl)cc2S1(=O)=O (centres undefined)	inactive
CCCCOC(=O)C(=O)OCCCC	inactive
COC(=O)[C@@H](N)Cc1ccc(O)c(O)c1	inactive
CC(=O)Nc1ccc(S(=O)(=O)Nc2cc(C)on2)cc1	inactive
COC(=O)NN	inactive
C=CCCCCCCCCCCC	inactive
COc1ccc(C)cc1[N+](=O)[O-]	inactive
Cc1c(O)cc2c(c1C)O[C@](C)(CCC[C@H](C)CCC[C@H](C)CCCC(C)C)CC2	inactive
CCCCCCCCCCCC[N+](C)(C)CCCS(=O)(=O)[O-]	inactive
CCCC(=O)Nc1ncnc2c1ncn2[C@@H]1O[C@@H]2COP(=O)(O)O[C@H]2[C@H]1OC(=O)CCC	inactive
Nc1nc(NC2CC2)c2ncn([C@H]3C=C[C@@H](CO)C3)c2n1	inactive
CCOC(=O)Nc1ccc2c(c1)N(C(=O)CCN1CCOCC1)c1ccccc1S2	inactive

System: not listed separately
Experiment: TOX21_p53_BLA_p5_viability: Viability Assessment in the Tox21 HCT-116 p53 Agonism Beta-lactamase Assay, Phase 5 (AID 2283600)
Procedure, shortened: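 After the 460/530 nm beta-lactamase measurement, the wells received an ATP-detection luciferase reagent; signal was read 30 min later at RT. Compound treatment lasted 16 h on cells pre-incubated 5 h post-seeding.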

SMILES	outcome
FC(F)(F)c1ccccc1	inactive
CCCCCCCCCCCCCC=O	inactive
CC(C)(CCl)c1ccccc1	inactive
COC(=O)c1cc(C(=O)OC)cc(S(=O)(=O)O)c1	inactive
CC(C)(O)CCC(C)(C)O	inactive
CC1CCCCN1CCCOC(=O)c1ccccc1 (centres undefined)	inactive
CC(CC(=O)O)CC(C)(C)C (centres undefined)	inactive
CCOC(=O)C(C)(C)C	inactive
CC(C)Cc1ccc([C@H](C)C(=O)O)cc1	inactive
CCC=C1OC(=O)c2ccccc21	inactive
C/C=C(/CC[C@@H](C)[C@H]1CC[C@H]2C3=CC[C@H]4[C@H](C)[C@@H](O)CC[C@]4(C)[C@H]3CC[C@]12C)C(C)C	inactive
CC(=O)Nc1ccc(S(=O)(=O)Nc2cc(C)on2)cc1	inactive
COC(=O)NN	inactive
COc1ccc(C)cc1[N+](=O)[O-]	inactive
CCC(=O)OC(OP(=O)(CCCCc1ccccc1)CC(=O)N1C[C@H](C2CCCCC2)C[C@H]1C(=O)O)C(C)C (some centres undefined)	inactive
O=C1N=C2SCCN2C(=O)C1Cc1ccc(Cl)cc1 (centres undefined)	inactive
CCCC(=O)Nc1ncnc2c1ncn2[C@@H]1O[C@@H]2COP(=O)(O)O[C@H]2[C@H]1OC(=O)CCC	inactive
CCOC(=O)Nc1ccc2c(c1)N(C(=O)CCN1CCOCC1)c1ccccc1S2	inactive
CCCCNc1c(C(=O)OCC)c(C)nc2c1cnn2CC	inactive
